Screens from PubChem BioAssay.
aSyn 5UTR act = Activators working through SNCA 5'UTR binding (MLPCN); AID 1814; activity score, % (tested at 7.5 µM), hits read low; alpha-synuclein 5'UTR reporter, activators screen; 300,000 tested, 7.1% active; in the data active means activity score below about -60%
* marks the source's active call; other numbers are inactive results. The list is a sample of the results.

SMILES	aSyn 5UTR act
O=C(Nc1ccc2c(c1)OCCO2)N1CCOCC1	-80*
CCN(CC)CCN1C(=O)C(=O)/C(=C(/O)c2ccc(OC(C)C)cc2)C1c1cccs1 (configuration not stated)	-122*
CCCCCCCCn1ccc(=N)cc1	62
COCCn1c(C)cc(C(=O)COC(=O)c2ccccc2Br)c1C	55
O=C(NC(C(=O)c1ccccc1)n1ccc(=O)[nH]c1=O)c1ccccc1 (configuration not stated)	-208*
COC(=O)c1cnn(-c2cc(Oc3ccccc3)ncn2)c1N	-127*
Cc1ccc(-c2nnc(-c3cccc(Br)c3)o2)cc1	-159*
COc1ccc2nc(SCC(=O)Nc3cc(C)on3)c(C#N)cc2c1	-103*
CC(C)(C)c1ccc(C(=O)NCc2ccccc2)cc1	-88*
COCCCNC(=S)N/N=C/c1ccc(N(C)C)cc1	-112*
Cc1cc(C)nc(Nc2n[nH]c(COc3ccccc3)n2)n1	-110*
O=C(CSc1ncnc2ccccc12)N1CCCC1	-67*
O=C(Nc1ccc(NC(=O)C23CC4CC(CC(C4)C2)C3)cn1)c1ccco1	-144*
CSc1ccccc1NC(=O)COc1ccc(Cl)cc1C	-63*
Cc1ccsc1C(=O)OCc1csc(-c2ccccc2)n1	-99*
O=C(Nc1ccc2c(c1)OCO2)c1ccc(Br)o1	-256*
O=C(O)c1ccccc1-c1ccc(/C=C2\SC(=O)N(c3ccccc3)C2=O)o1	-72*
CCc1nnc(NC(=O)c2ccc3ccccc3n2)s1	-196*
COc1ccc(C(=O)Nc2cccc(-c3ccc(N4CCOCC4)nn3)c2)cc1	-69*
O=C(Nc1ccc(O)cc1)c1c(O)c2c([nH]c1=O)CCCC2	-131*
Cc1cc(C)cc(NS(=O)(=O)c2ccc(-c3cnc(C4CC4)o3)cc2)c1	93
Cn1nc(C(=O)Nc2ccc(S(=O)(=O)NCc3ccco3)cc2)c2ccccc2c1=O	-96*
O=C(O)c1cc(S(=O)(=O)Nc2ccc3c(c2)OCCO3)c(Cl)cc1Cl	-82*
Cc1ccc2c(CNCc3ccccc3)cc(=O)oc2c1	-65*
COc1ccccc1-n1cnc(N)c1C(=O)c1ccccc1	-153*
SMILES	aSyn 5UTR act
CCOC(=O)c1ccc(NC(=S)Nc2ccc(Br)cc2N)cc1	-114*
O=C(Nc1cccc(NC(=O)c2ccc([N+](=O)[O-])o2)c1)c1ccco1	-66*
Cc1nc(N)nc(N)c1/C=C/C(C)(C)c1ccc(Cl)cc1	125
O=[N+]([O-])c1ccc2nc(N3CCCC3)sc2c1	-121*
Cc1ccc2nc(-c3ccc(S(=O)(=O)N4CCCCC4)cc3)cn2c1	-81*
COc1ccc(/C=C/C2=NNC(=O)CC2)cc1	60
c1ccc(COc2ccc(OCCCn3cncn3)cc2)cc1	-102*
Cc1ccc(NC(=O)c2cc(=O)c3ccccc3o2)c(C)c1	-96*
OCC(O)/C=N/Nc1nc2ccccc2s1 (configuration not stated)	-72*
CCOC(=O)c1cnc(SCc2ccccc2)nc1N	-183*
Cc1ccc(C(=O)Nc2ccc3c(c2)OCO3)o1	-118*
COc1ccc(S(=O)(=O)N2CCOCC2)cc1NC(=O)CCNC(=O)c1ccc(Br)cc1	77
Cn1c(NCc2ccccc2Cl)nc2ccccc21	-164*
O=C(NNc1cccc(Cl)n1)c1ccc(Cl)cc1Cl	-81*
N#Cc1nc(-c2ccc(Cl)cc2)oc1NCc1ccco1	-108*
COc1ccc(-n2c(SC(C)C(=O)Nc3ncc(Cl)cc3Cl)nc3ccccc32)cc1 (configuration not stated)	77
COc1ccccc1C(=O)Nc1ccc(N2CCCCC2)cc1	-66*
C/C(=N\NC(=O)c1c(C)nc2ccccn12)c1ccc(O)cc1O	84
Cc1csc(NC(=O)c2ccc(C)o2)n1	-161*
Cc1ccccc1NC(=O)c1cccc2nccnc12	-74*
COc1ccc(/C=N/Nc2ccccn2)c(OC)c1OC	-92*
Clc1ccc(-c2n[nH]c3c2CCCC3)cc1	-70*
O=C(Nc1ccccc1C(=O)N/N=C/c1ccncc1)c1ccccc1	-140*
FCCCOc1ccc(/C=N/OCc2ccc(Cl)cc2)cc1	-70*
O=C(Nc1ccc2c(c1)OCCO2)C1CC(c2ccccc2Cl)=NO1 (configuration not stated)	-124*
SMILES	aSyn 5UTR act
Cn1c(C(=O)NCC2CCCO2)cc2oc3ccccc3c21 (configuration not stated)	-188*
CN(C)c1ccc(-n2cc3c(=O)n(C)c(=O)n(C)c3c2)cc1	-198*
Brc1ccc(-c2noc(C3CCCCC3)n2)cc1	-143*
O=C(OCc1nc2ccccc2s1)c1cnccn1	-134*
Cc1ccc(NCc2nc3ccccc3n2C)cc1C	-113*
CN1CCN(C(=O)c2ccc(-c3cccs3)s2)CC1	-98*
CC(=O)c1sc(Nc2cccc(C)c2)nc1C	-165*
COc1c(C)cccc1C(=O)Nc1ccc(N2CCOCC2)c(Cl)c1	-173*
COC(=O)c1cc(=O)n(Cc2ccc3c(c2)OCO3)c(=Nc2ccc(F)c(Cl)c2)s1	-66*
COc1cc(C(=O)N/N=C/c2cn(Cc3cccc(F)c3)c3ccccc23)ccc1O	62
Cc1cc(=O)[nH]c(S/C=C/c2ccccc2)n1	-78*
Oc1ccccc1-c1cc(-c2ccco2)[nH]n1	-256*
COc1cc(Cl)ccc1OCc1cc(C(=O)N(C)CCc2cnn(C)c2)no1	-91*
O=C(Nc1ccc(Br)cn1)c1ccc(Br)s1	-198*
Fc1cc(F)c2nc(Nc3nc4cc5c(cc4s3)OCO5)sc2c1	-176*
CCOC(=O)C1=C(c2ccccc2)OC(N)=C(C#N)C1C(C)C (configuration not stated)	-103*
CCC(C)NC(=O)c1cc(Cl)c(NC(=O)C2=C(C)OCCS2)cc1OC (configuration not stated)	-62*
CCN=C1S/C(=C\c2ccc(O)c(OCC)c2)C(=O)N1CC	68
COc1ccccc1-c1cc2ccccc2[nH]1	-207*
O=[N+]([O-])c1ccc(N=Nc2c(O)[nH]c3ccc(F)cc23)cc1	-82*
Nc1cc(Cl)ccc1C(=O)OCC(=O)N1CCCC1	-69*
COc1ccc(C(=O)NC(=O)Nc2ncccc2C)cc1	-139*
O=C(CCCc1ccccc1)Nc1ccccc1[N+](=O)[O-]	-112*
CN1CCc2c(sc(/N=C/c3c[nH]c4ccccc34)c2C#N)C1	-68*
CNC(=O)c1ccc(-c2cc(C(F)(F)F)nn2C)s1	-142*
SMILES	aSyn 5UTR act
CCOc1ccc2c(=O)c(Oc3ccccc3OCC)coc2c1	-100*
CNc1ccc(/C=C2\COc3ccccc3C2=O)cc1[N+](=O)[O-]	-118*
N#Cc1ccccc1CSc1nnc(-c2ccncc2)o1	-114*
C=CCSc1n[nH]c(-c2ccccc2)n1	-100*
COc1ccccc1NC(=S)NNC(=O)c1ccccc1	-101*
Clc1ccc(-n2ncc3c(N4CCCCCC4)ncnc32)cc1	78
